This test has as its system P. falciparum stage V gametocytes. Also noted: BacTiter-Glo ATP luminescence viability of purified stage V gametocytes in 384-well plates, per cent inhibition versus DMSO. As to conditions: 48 h, 5 µM, inhibitor.

Molecules are shown by their SMILES. Where two headings read alike, the source gives them in different places. Out of some 13,000 compounds screened, about 3,200 (25%) showed an effect of 50% or more. Some of the results follow.

The % Inhibition is the relative decrease from the control value, in per cent. In the case of `Cc1ccc(Nc2ccnc3ccc(C(F)(F)F)cc23)cc1O` [TCMDC-138307], the “% Inhibition” value came out at -31.91%.
Still for that read-out and setting: as for `COc1cc2nc(NCc3cccc(CNC(=O)c4ccc(-c5ccc(C(C)=O)cc5)cc4)c3)nc(N)c2cc1OC.O=C(O)C(F)(F)F` [TCMDC-138177], the figure is 117.9%; as for `COc1ccc(NC(=O)C2c3ccccc3C(=O)N(C3CCCC3)C2c2cccs2)cc1` (stereo not drawn) [TCMDC-125287], 90.81%; as for `CCC(C)(C)n1c(C)cc2c3c(N)nc(N)nc3ccc21` [TCMDC-137307], 10.01%.
On to `CC(C)n1nc(C(=O)N2CCN(c3ccccc3)CC2)c2ccccc2c1=O` [TCMDC-124333], for which the “% Inhibition” value amounted to 78.8%.
The same measure, in the same setting: for `Cc1ccccc1C1CCN(C2CCC(NC(=O)c3cc4cc(Cl)ccc4o3)CC2)CC1` (stereo not drawn) [TCMDC-134102] the value was -69.82%; for `CCC1CCCCN1S(=O)(=O)c1ccc(OC)c(N2CCN(C(=O)C(Cl)(Cl)Cl)CC2)c1` (stereo not drawn) [TCMDC-139255], 3.13%; for `NC(=O)c1sc(-n2cnc3ccccc32)cc1OCc1ccccc1[N+](=O)[O-]` [TCMDC-134488], 13.6%.
Turning to `COc1ccc(-c2cc(C(=O)N3CCc4ccccc43)c3ccccc3n2)cc1OC` [TCMDC-123715], the “% Inhibition” value is on record as -27.24%.
On to `c1cncc(Oc2ccc(Nc3ccnc4cc(-c5cccc(CN6CCCCC6)c5)ccc34)cc2)c1` [TCMDC-138491], for which the “% Inhibition” value amounted to 61.6%.
On the same count and under the same terms, for `O=C1Nc2cccc3c2C1(CCCCN1CC=C(c2c[nH]c4ncccc24)CC1)CCC3` (stereo not drawn) [TCMDC-140506] the value was -6.886%; for `O=C(Nc1cccc(CN2CCN(Cc3cccc(O)c3)CC2)c1)c1ccc(Cl)c(Cl)c1` [TCMDC-134618], 76.18%.
Turning to `COc1ccc2ncc(F)c(C(O)CN3CCC(NCc4ccc5c(n4)NC(=O)CO5)CC3)c2c1` (stereo not drawn) [TCMDC-135530], for the setting “% Inhibition”, the “% Inhibition” value is reported as 22.05%.
Consider `Cn1c(Sc2ncnc3sccc23)nc2ccccc21` [TCMDC-124514], for which the “% Inhibition” value is on record as 74.1%.
On the same count and under the same terms, for `CC1(C)N=C(NC(=O)c2cc([N+](=O)[O-])cc([N+](=O)[O-])c2)N=C(N)N1OCc1cccc2ccccc12` [TCMDC-131584] the value was -17.03%.
Still for that read-out and setting: as for `CN1CCC(C(=O)N(Cc2ccc(-c3ccc(CNCCc4ccccc4)cn3)cc2)C2CCN(Cc3ccccc3)CC2)CC1` [TCMDC-141552], the figure is 110.4%; as for `CC(=O)Nc1ncc(C(=O)Nc2cccc(-c3ccc(-c4nc5c(C)cccc5[nH]4)cc3)c2)s1` [TCMDC-136913], 10.82%; as for `CCc1c(C)nc(-n2nc(C)cc2NC(=O)c2cccc3ccccc23)[nH]c1=O` [TCMDC-124936], 19.12%.
The same measure, in the same setting: for `COc1cccc(Nc2nc(C)cc(NCc3ccc(-n4ccnc4)cc3)n2)c1` [TCMDC-133450] the value was 43.61%; for `COc1ccccc1C(=O)Nc1ccc(Nc2nc(C)cc(N(C)C)n2)cc1` [TCMDC-124728], -11.89%.
Regarding `CC(C)(C)[C@@H](Nc1ccc(C#N)c2ccccc12)C(=O)NC1(Cc2ccc(O)c(Br)c2)CCCC1` [TCMDC-136784], the “% Inhibition” value is 27.12%.
Still for that read-out and setting: for `Cc1cccc(CCCNC(=O)CN(c2cccc(C(F)(F)F)c2)S(=O)(=O)c2ccc(C(F)(F)F)cc2)c1` [TCMDC-136508] the value was -41.52%; for `Cc1nn(-c2ccccc2)c2nc(-c3ccccc3)cc(C(=O)N3CCOCC3)c12` [TCMDC-124527], -18.66%.
On the same count and under the same terms, as for `CCOc1ccc(-c2n[nH]c(C(F)(F)F)c2-c2ccccc2OC)c(O)c1` [TCMDC-124564], the figure is -16.08%.
Still for that read-out and setting: as for `COc1cc2nc(N3CCN(C(=O)c4c(Cl)nsc4-c4ccccc4Cl)CC3)nc(N)c2cc1OC.O=C(O)C(F)(F)F` [TCMDC-138186], the figure is 103.1%; as for `CC(C)(C)c1ccc2nc(-c3ccc(C(=O)NCCCc4ccccc4)cc3)[nH]c2c1` [TCMDC-140453], 68.75%.
Regarding `CCCCN1CCCN(Cc2cccc(NC(=O)c3ccc(-c4ccccc4)cc3)c2)CC1` [TCMDC-141844], the “% Inhibition” value was found to be -70.1%.
Same read-out and setting: for `COc1ccc(-c2nc(NC(=O)CS(=O)(=O)c3ccc(OC)cc3)sc2C)cc1` [TCMDC-125152] the value was -0.7393%; for `COc1cc(NC(=O)N2CCc3ccc(OCCC4CCCN4C)cc32)cc(C(F)(F)F)c1` (stereo not drawn) [TCMDC-140248], -14.34%.
Same read-out and setting: for `COc1ccc2ncc(F)c(CCN3CCC(NCc4cc(OC)c5c(c4)OCCO5)CC3)c2n1` [TCMDC-135509] the value was 17.67%.
Same read-out and setting: for `Cn1nc2ccc3ccccc3c2nc1=N` [TCMDC-131260] the value was 93.18%; for `NC1=NC2(CCCC2)C(c2ccc(Cl)c(Cl)c2)C(N)=N1` (stereo not drawn) [TCMDC-137490], 18.93%.
As for `Cc1ccc2cc(C3NC(=O)c4ccccc4N3)c(Cl)nc2c1` (stereo not drawn) [TCMDC-124480], the “% Inhibition” value was determined as -10.78%.
Still for that read-out and setting: for `Cc1noc(-c2ccc(NC[C@@H](C)NC[C@H](O)c3cccc(Cl)c3)cc2)n1` [TCMDC-132027] the value was 14.57%; for `CCc1cc(Cc2cnc(N)nc2N)cc(CC)c1OC` [TCMDC-137697], -15.83%.
On the same count and under the same terms, as for `CCC1CCc2cc(N)cc(-c3nc4c(c(C)nn4CC)c(=O)[nH]3)c2O1` (stereo not drawn) [TCMDC-131857], the figure is 1.879%; as for `OCC1CCN(Cc2ccc(-c3cccc(-c4nc5ccc(F)cc5[nH]4)c3)cc2)CC1` [TCMDC-133121], 70.65%.
For the compound `CC(=NNC(=S)NCCc1ccccn1)c1ccccn1` [TCMDC-137895], the “% Inhibition” value was 92.63%.
The same measure, in the same setting: as for `Fc1cccc(COc2ccc(Nc3ncnc4sc(C#C[C@H]5CC[C@H](CN6CCOCC6)N5)cc34)cc2Cl)c1` [TCMDC-135417], the figure is -15.95%.
Still for that read-out and setting: as for `O=C(Nc1cccnc1)c1ccc(-c2cc3ccncc3cc2OC2CCNCC2)s1` [TCMDC-134228], the figure is 62.63%; as for `Cc1cccc(C)c1N1CCN(C2CCC(NC(=O)c3cc4ccccc4[nH]3)CC2)CC1` (stereo not drawn) [TCMDC-132890], -33.12%; as for `CCCCCCCc1c(C)[nH]c2ccccc2c1=O` [TCMDC-137425], 37.94%.
For `Cc1noc(C)c1-c1ccc2c(Nc3ccccc3N3CCOCC3)c(C(=O)NCc3ccccc3)cnc2c1.Cl` [TCMDC-136667], the “% Inhibition” value was -0.5011%.
The same measure, in the same setting: for `O=C(NCc1cccc(F)c1)Nc1cccc(-c2ccc(-c3nc4ccc(F)cc4[nH]3)cc2)c1` [TCMDC-133293] the value was 6.951%.
For `COC(=O)c1ccc(CC(C)NCC(O)c2cc(Cl)c(N)c(Cl)c2)cc1` (stereo not drawn) [TCMDC-131421], the “% Inhibition” value stood at 9.503%.
Same read-out and setting: for `C[C@@H](COc1ccc(-c2ccccc2)cc1)CON1C(N)=NC(N)=NC1(C)C` [TCMDC-124029] the value was 25.59%; for `Cc1ccc2c(c1)nc(N)n2C[C@H](O)c1ccccc1` [TCMDC-138693], 42.68%.
Turning to `Cc1cccc(N2CCN(C3CCC(NC(=O)c4cc5ccccc5[nH]4)CC3)CC2)c1C` (stereo not drawn) [TCMDC-132891], the “% Inhibition” value is listed as -4.538%.
Same read-out and setting: as for `CCNC(=O)c1ccc2c(c1)c(C)c(C)n2Cc1ccc(F)cc1` [TCMDC-124754], the figure is 32.09%.
Still for that read-out and setting: as for `CN(CCCCCNC(=O)/C=C/c1ccc(Cl)c(Cl)c1)CCc1c[nH]c2ccccc12` [TCMDC-139327], the figure is -26.77%; as for `COc1ccc2nccc([C@@H](O)CN3CCC(NCC(O)Cc4ccccc4)CC3)c2c1` (stereo partly drawn) [TCMDC-140702], 11.24%.
Still for that read-out and setting: as for `CC(=O)Oc1c(C2CCN(CCCCNC(=O)c3ccc(NC(=O)c4ccc(Cl)cc4)cc3)CC2)ccc2ccccc12` [TCMDC-138657], the figure is 89.12%; as for `O=C(O)C(F)(F)F.OCCN1CCN(Cc2cccc(-c3ccc(-c4nc5cc(C(F)(F)F)ccc5[nH]4)s3)c2)CC1` [TCMDC-133028], 0.1652%; as for `CN(CC1CCC(NC(=O)/C=C/c2ccc(Cl)c(Cl)c2)CC1)C1CCC(c2c[nH]c3ccccc23)CC1` (stereo not drawn) [TCMDC-140213], -15.26%.
Turning to `CN(CCCNCc1cccc2ccccc12)CCCNCc1cccc2ccccc12` [TCMDC-137905], the “% Inhibition” value was 108.9%.
On the same count and under the same terms, as for `COc1ccc(-n2ncc(C(=O)N3CCC4(C3)C(=O)N(c3ccccc3)c3ccccc34)c2C)cc1` (stereo not drawn) [TCMDC-134122], the figure is -6.778%.
The same measure, in the same setting: as for `O=C(CNc1ccncc1)c1c[nH]c2ccccc12` [TCMDC-124024], the figure is 4.031%; as for `CC(C)(C)c1ccc2oc(=O)n(C3CCN(C(=O)c4ccc([N+](=O)[O-])o4)CC3)c2c1` [TCMDC-124798], 106.6%; as for `COc1ccc(Nc2nccc(-c3ccc4ccnc(NCCCCN)c4c3)n2)cc1` [TCMDC-136642], 94.8%.
The same measure, in the same setting: as for `COc1ccc(OC)c(NC(=O)C2c3ccccc3C(=O)N(CC(C)C)C2c2cccs2)c1` (stereo not drawn) [TCMDC-124759], the figure is 26.61%; as for `CCCCOc1ccccc1C(=O)NCc1csc(-c2ccccc2)n1` [TCMDC-124914], 34.72%.
In the case of `CCCCNCCOc1ccc(-c2nc(-c3ccccc3)c(-c3ccccc3)[nH]2)cc1` [TCMDC-138053], the “% Inhibition” value was 74.26%.
As to `NC(N)=Nc1nc(-c2cccc(NC(=O)C(F)(F)F)c2)cs1` [TCMDC-137441], the “% Inhibition” value is reported as -3.219%.
The same measure, in the same setting: as for `c1cn(CCCNc2ncc(-c3ccsc3)c(-c3nccs3)n2)cn1` [TCMDC-125364], the figure is 29.61%; as for `COC(=O)c1ccc(Nc2nccc(Nc3ccc(Oc4ccccc4)cc3)n2)cc1` [TCMDC-138560], -28.54%.
`COc1ccc(NC(=O)c2ccc(OCCCCCCCOc3ccc(C(=O)Nc4ccc(OC)c(N5CCN(C)CC5)c4)cc3)cc2)cc1N1CCN(C)CC1` [TCMDC-139007]: the “% Inhibition” value came out at 102%.
On the same count and under the same terms, for `COc1nc2c(CCN3CC[C@@H](NCc4cc(C#N)c5c(c4)CCO5)[C@@H](O)C3)ccnc2cc1F` [TCMDC-135964] the value was 90.2%; for `CN(C)CCC1CCN(CCS(=O)(=O)c2cccc(Nc3ccc(-c4ccsc4)cn3)c2)CC1` [TCMDC-134377], 15.01%; for `Cc1cc(NC(=O)Nc2cccc(C#N)c2)c2ccccc2n1` [TCMDC-138953], 4.681%.

For the origin of these results see PMC4552634, “A New Set of Chemical Starting Points with Plasmodium falciparum Transmission-Blocking Potential for Antimalarial Drug Discovery” (PLoS ONE, 2015).
